# Experimental data from publication PMC11102866, “Nucleosome-bound NR5A2 structure reveals pioneer factor mechanism by DNA minor groove anchor competition”.
# B1: 94 (nucleosome)
# DNA 1: ATCCTGGAGAATCCCGGTGCCGAGGCCGCTCAATTGGTCGTAGACAGCTCTAGCACCGCTTAAACGCACGTACGCGCTGTCCCCCGCGTTTTAACCTCAAGGCCAATTACTCCCTAGTCTCCAGGCACGTGTCAGATATATACATCCTGTGAT
# DNA 2: ATCACAGGATGTATATATCTGACACGTGCCTGGAGACTAGGGAGTAATTGGCCTTGAGGTTAAAACGCGGGGGACAGCGCGTACGTGCGTTTAAGCGGTGCTAGAGCTGTCTACGACCAATTGAGCGGCCTCGGCACCGGGATTCTCCAGGAT
# modifications: reconstituted with mouse histones H2A, H2B, H3.3 and H4
# B2: 95 (nucleosome)
# DNA 1: ATCCTGGAGAATCCCGGTGCCGAGGCCGCTCAATTGGTCGTAGACAGCTCTAGCACCGCTTAAACGCACGTACGCGCTGTCCCCCGCGTTTTAACCGTCAAGGCCATTACTCCCTAGTCTCCAGGCACGTGTCAGATATATACATCCTGTGAT
# DNA 2: ATCACAGGATGTATATATCTGACACGTGCCTGGAGACTAGGGAGTAATGGCCTTGACGGTTAAAACGCGGGGGACAGCGCGTACGTGCGTTTAAGCGGTGCTAGAGCTGTCTACGACCAATTGAGCGGCCTCGGCACCGGGATTCTCCAGGAT
# modifications: reconstituted with mouse histones H2A, H2B, H3.3 and H4
# B3: 96 (nucleosome)
# DNA 1: ATCCTGGAGAATCCCGGTGCCGAGGCCGCTCAATTGGTCGTAGACAGCTCTAGCACCGCTTAAACGCACGTACGCGCTGTCCCCCGCGTTTTAACCGCTCAAGGCCATACTCCCTAGTCTCCAGGCACGTGTCAGATATATACATCCTGTGAT
# DNA 2: ATCACAGGATGTATATATCTGACACGTGCCTGGAGACTAGGGAGTATGGCCTTGAGCGGTTAAAACGCGGGGGACAGCGCGTACGTGCGTTTAAGCGGTGCTAGAGCTGTCTACGACCAATTGAGCGGCCTCGGCACCGGGATTCTCCAGGAT
# modifications: reconstituted with mouse histones H2A, H2B, H3.3 and H4
# B4: 97 (nucleosome)
# DNA 1: ATCCTGGAGAATCCCGGTGCCGAGGCCGCTCAATTGGTCGTAGACAGCTCTAGCACCGCTTAAACGCACGTACGCGCTGTCCCCCGCGTTTTAACCGCCTCAAGGCCAACTCCCTAGTCTCCAGGCACGTGTCAGATATATACATCCTGTGAT
# DNA 2: ATCACAGGATGTATATATCTGACACGTGCCTGGAGACTAGGGAGTTGGCCTTGAGGCGGTTAAAACGCGGGGGACAGCGCGTACGTGCGTTTAAGCGGTGCTAGAGCTGTCTACGACCAATTGAGCGGCCTCGGCACCGGGATTCTCCAGGAT
# modifications: reconstituted with mouse histones H2A, H2B, H3.3 and H4
# B5: 98 (nucleosome)
# DNA 1: ATCCTGGAGAATCCCGGTGCCGAGGCCGCTCAATTGGTCGTAGACAGCTCTAGCACCGCTTAAACGCACGTACGCGCTGTCCCCCGCGTTTTAACCGCCATCAAGGCCACTCCCTAGTCTCCAGGCACGTGTCAGATATATACATCCTGTGAT
# DNA 2: ATCACAGGATGTATATATCTGACACGTGCCTGGAGACTAGGGAGTGGCCTTGATGGCGGTTAAAACGCGGGGGACAGCGCGTACGTGCGTTTAAGCGGTGCTAGAGCTGTCTACGACCAATTGAGCGGCCTCGGCACCGGGATTCTCCAGGAT
# modifications: reconstituted with mouse histones H2A, H2B, H3.3 and H4
# B6: 99 (nucleosome)
# DNA 1: ATCCTGGAGAATCCCGGTGCCGAGGCCGCTCAATTGGTCGTAGACAGCTCTAGCACCGCTTAAACGCACGTACGCGCTGTCCCCCGCGTTTTAACCGCCAATCAAGGCCATCCCTAGTCTCCAGGCACGTGTCAGATATATACATCCTGTGAT
# DNA 2: ATCACAGGATGTATATATCTGACACGTGCCTGGAGACTAGGGATGGCCTTGATTGGCGGTTAAAACGCGGGGGACAGCGCGTACGTGCGTTTAAGCGGTGCTAGAGCTGTCTACGACCAATTGAGCGGCCTCGGCACCGGGATTCTCCAGGAT
# modifications: reconstituted with mouse histones H2A, H2B, H3.3 and H4
# B7: 100 (nucleosome)
# DNA 1: ATCCTGGAGAATCCCGGTGCCGAGGCCGCTCAATTGGTCGTAGACAGCTCTAGCACCGCTTAAACGCACGTACGCGCTGTCCCCCGCGTTTTAACCGCCAAGTCAAGGCCACCCTAGTCTCCAGGCACGTGTCAGATATATACATCCTGTGAT
# DNA 2: ATCACAGGATGTATATATCTGACACGTGCCTGGAGACTAGGGTGGCCTTGACTTGGCGGTTAAAACGCGGGGGACAGCGCGTACGTGCGTTTAAGCGGTGCTAGAGCTGTCTACGACCAATTGAGCGGCCTCGGCACCGGGATTCTCCAGGAT
# modifications: reconstituted with mouse histones H2A, H2B, H3.3 and H4
# B8: 101 (nucleosome)
# DNA 1: ATCCTGGAGAATCCCGGTGCCGAGGCCGCTCAATTGGTCGTAGACAGCTCTAGCACCGCTTAAACGCACGTACGCGCTGTCCCCCGCGTTTTAACCGCCAAGGTCAAGGCCACCTAGTCTCCAGGCACGTGTCAGATATATACATCCTGTGAT
# DNA 2: ATCACAGGATGTATATATCTGACACGTGCCTGGAGACTAGGTGGCCTTGACCTTGGCGGTTAAAACGCGGGGGACAGCGCGTACGTGCGTTTAAGCGGTGCTAGAGCTGTCTACGACCAATTGAGCGGCCTCGGCACCGGGATTCTCCAGGAT
# modifications: reconstituted with mouse histones H2A, H2B, H3.3 and H4
# B9: 5 (nucleosome)
# DNA 1: ATCCTGGTCAAGGCCAGTGCCGAGGCCGCTCAATTGGTCGTAGACAGCTCTAGCACCGCTTAAACGCACGTACGCGCTGTCCCCCGCGTTTTAACCGCCAAGGGGATTACTCCCTAGTCTCCAGGCACGTGTCAGATATATACATCCTGTGAT
# DNA 2: ATCACAGGATGTATATATCTGACACGTGCCTGGAGACTAGGGAGTAATCCCCTTGGCGGTTAAAACGCGGGGGACAGCGCGTACGTGCGTTTAAGCGGTGCTAGAGCTGTCTACGACCAATTGAGCGGCCTCGGCACTGGCCTTGACCAGGAT
# modifications: reconstituted with mouse histones H2A, H2B, H3.3 and H4
# Target: NR5A2 wild type;histone octamer (Homo sapiens;, UniProt O00482;C0HKE1;Q6ZWY9;P84244;P62806 1-541;2-130;2-126;2-136;2-103, |)
# Test: SeEN-seq (EMSA of nucleosome library followed by sequencing); 0.8 uM human NR5A2; 20 mM Tris-HCl pH 7.5, 120 mM NaCl, 1 mM MgCl2, 10 uM ZnCl2, 1 mM DTT, 100 ug/ml BSA, room temperature, 30 min; 0.1 uM nucleosome library; high values mean tight binding
row,Binder,binding signal
1,B1,"1.36 log2 enrichment (bound/unbound, relative to Widom 601)"
2,B2,"1.87 log2 enrichment (bound/unbound, relative to Widom 601)"
3,B3,"1.16 log2 enrichment (bound/unbound, relative to Widom 601)"
4,B4,"0.742 log2 enrichment (bound/unbound, relative to Widom 601)"
5,B5,"0.701 log2 enrichment (bound/unbound, relative to Widom 601)"
6,B6,"0.545 log2 enrichment (bound/unbound, relative to Widom 601)"
7,B7,"0.655 log2 enrichment (bound/unbound, relative to Widom 601)"
8,B8,"2.38 log2 enrichment (bound/unbound, relative to Widom 601)"

# Target: mouse Nr5a2 wild type;histone octamer (Mus musculus;, UniProt P45448;C0HKE1;Q6ZWY9;P84244;P62806 1-560;2-130;2-126;2-136;2-103, |)
# Test: SeEN-seq (EMSA of nucleosome library followed by sequencing); 1.2 uM mouse Nr5a2; 20 mM Tris-HCl pH 7.5, 120 mM NaCl, 1 mM MgCl2, 10 uM ZnCl2, 1 mM DTT, 100 ug/ml BSA, room temperature, 30 min; 0.1 uM nucleosome library; high values mean tight binding
row,Binder,binding signal
1,B1,"1.22 log2 enrichment (bound/unbound, relative to Widom 601)"
2,B2,"1.29 log2 enrichment (bound/unbound, relative to Widom 601)"
3,B3,"1.04 log2 enrichment (bound/unbound, relative to Widom 601)"
4,B4,"0.636 log2 enrichment (bound/unbound, relative to Widom 601)"
5,B5,"0.557 log2 enrichment (bound/unbound, relative to Widom 601)"
6,B6,"0.468 log2 enrichment (bound/unbound, relative to Widom 601)"
7,B7,"0.488 log2 enrichment (bound/unbound, relative to Widom 601)"
8,B8,"1.47 log2 enrichment (bound/unbound, relative to Widom 601)"
9,B9,"1.14 log2 enrichment (bound/unbound, relative to Widom 601)"
